From PubChem BioAssay
The list is not random: actives were taken first. Their share in the collection is about 2.2%.
Mito fusion act: inhibitors of mitochondrial division or activators of mitochondrial fusion; AID 485298; S. cerevisiae fusion-defective mutant growth rescue, CellTiterGlo 48 h; Potency, µM (titrated, usually from 46.1 µM), for the others: top-dose growth rescue (activation), actives largely listed as activators; actives 0.23% (n = 320,000); further: % of control where 0% means no effect; nearly all actives have a fitted effect of over 45% in size
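Luminescent cell viability in 1536-well qHTS format served as the measure of rescued growth in ts fusion-mutant S. cerevisiae cultured on non-fermentable YPEG for 48 hours at 37C.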
aSyn yeast inh: rescues yeast growth from alpha-synuclein toxicity | Yeast expressing alpha-synuclein, growth rescue, BacTiter-Glo, 24 h | Potency, µM (doses to about 46.1 µM), for the others: top-dose growth rescue (activation), most hits filed as activators | actives 0.14% (n = 370,000) | AID 652106; further: % of control where 0% means no effect; nearly all actives have a fitted effect of over 65% in size
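Screening used galactose-induced yeast with toxic alpha-synuclein levels, exposed to compound for 24 hr at 30 deg C. Cell growth, read with BacTiter-Glo luminescence, gave the measured signal.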
ERG-DNA inh: blocks human ERG Ets domain binding to DNA; fluorescence polarization, His-ERG Ets domain / labelled DNA; Potency, µM (highest dose often 76.9 µM), inactives show at the top dose FP activity, negative = inhibition, most hits filed as inhibitors; actives 0.028% (n = 370,000); AID 624246; active means well fitted inhibition curve with a large enough effect in the polarisation, with a control signal flat; inconclusive means small, poorly fitted or top-dose-only effect, or effect the other way, or a change in a side signal; inactive means no such curve, though single readings can be large or run the other way; the % refers to the polarisation;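 further: polarization taken with two DNA probes labelled with fluorescein and Texas red; % of control where 0% means no effect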
Target sequence (P11308 whole entry, looked up, the tested form may be a part): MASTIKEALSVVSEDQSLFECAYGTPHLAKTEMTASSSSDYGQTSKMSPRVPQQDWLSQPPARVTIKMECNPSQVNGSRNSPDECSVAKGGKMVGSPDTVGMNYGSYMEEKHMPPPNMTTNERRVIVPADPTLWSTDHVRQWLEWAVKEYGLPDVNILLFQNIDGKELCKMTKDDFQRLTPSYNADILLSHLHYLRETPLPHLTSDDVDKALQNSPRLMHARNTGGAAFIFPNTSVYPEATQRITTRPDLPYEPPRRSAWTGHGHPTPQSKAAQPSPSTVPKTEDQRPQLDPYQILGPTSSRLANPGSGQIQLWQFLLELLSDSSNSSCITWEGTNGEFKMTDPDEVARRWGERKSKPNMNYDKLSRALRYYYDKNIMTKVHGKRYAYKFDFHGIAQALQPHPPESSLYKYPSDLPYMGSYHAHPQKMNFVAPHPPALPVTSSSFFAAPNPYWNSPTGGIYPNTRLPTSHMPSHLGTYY
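His-tagged ERG Ets domain (1 uM in the protein solution; 300mM KCl, 50mM Tris-HCl, 1mM EDTA, 1mM DTT, pH 7.5) received compound, then a probe mix of 5 nM fluorescein-DNA and 100nM Texas-615-DNA. Fluorescence polarization was read for both dyes.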
TDP43 rescue: TDP-43 toxicity inhibition in yeast; TDP-43 expressing yeast growth rescue, BacTiter-Glo, 24 h; Potency, µM (doses to about 46.1 µM), for inactives: at the top dose growth rescue (activation), hits mostly activators; actives 1.8% (n = 410,000); AID 652104; further: % of control where 0% means no effect; nearly all actives have a fitted effect of over 50% in size
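Cell-based yeast growth screen: TDP-43 expression induced in galactose, inoculum OD600=0.02 after raffinose pregrowth to mid-log. Read-out BacTiter-Glo luminescence at 24 hr, 30 deg C; inhibition of toxicity seen as signal increase.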
FUS yeast rescue: FUS proteinopathy suppression in yeast. Potency, µM (doses to about 76.6 µM), most hits filed as activators. actives 0.24% (n = 390,000). S. cerevisiae FUS-expressing, growth rescue, OD600, 24 h;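 further: plate controls were DMSO vehicle for no effect and reference control for full effect; nearly all actives have a fitted effect of over 55% in size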
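Galactose (2%) drives FUS expression in yeast precultured in raffinose; seeding density OD 0.005. Test compounds incubated 24hr at 30C and 99% humidity before absorbance at 600 nm was measured.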
Abeta yeast res: restores growth of yeast expressing A-beta42 peptide; actives 0.063% (n = 410,000); AID 1347071; Potency, µM (top dose mostly 46.1 µM), hits mostly activators; yeast expressing A-beta42, growth rescue, OD600, 48 h; response scale: 0% DMSO, 100% iron-clioquinol control; further: nearly all actives have a fitted effect of over 55% in size
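Yeast A-beta toxicity model in growth medium with pinned compounds, 48 h at 30 C; growth read as absorbance at 600 nm. Normalized to FeCl3/clioquinol equimolar mix (positive) and DMSO (negative).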
An asterisk follows results filed as active; i = inactive; ? = inconclusive; . = no result given; ! = not confirmed by another sample; [ ] = dose if it differs, or a comment. Unless noted, the call rests on the fitted dose curve; in most records, active means well fitted curve in the direction sought with a large enough effect; inconclusive means small, poorly fitted or top-dose-only effect, or another doubt; inactive means no such curve, though single readings can be large; an effect the other way counts as inactive or inconclusive. Potency means the concentration at half of the fitted maximal effect.

SMILES	Mito fusion act	aSyn yeast inh	ERG-DNA inh	TDP43 rescue	FUS yeast rescue	Abeta yeast res
COC(=O)c1ccc(COc2cccn3c(N(C)C(=O)CCC4CCCC4)c(C)nc23)cc1	.	5.9%	.	0.0%	i	i
O=C(C1CCN(S(=O)(=O)c2ccccc2)CC1)N1CCc2ccccc21	-1.7%	0.0%	-6.0%	19.6%	i	i
COc1ccccc1N1CCN(C(=O)c2ccc3c(c2)N(Cc2ccccc2)C(=O)c2ccccc2S3(=O)=O)CC1	.	.	-12.9%	?	?	i
CCNc1cc2c(cc1O)CCC1C2CCC2(C)C(O)CCC12 (configuration not stated)	.	13.8%	-10.6%	?	.	i
Fc1cccc2sc(N3CCCCC3)nc12	1.0%	8.5%	-1.2%	3.5%	i	i
O=C(Nc1cccn(Cc2c(Cl)cccc2Cl)c1=O)c1c(Cl)cccc1Cl	-13.6%	-7.1%	-12.4%	10µM*	i	i
O=C(Oc1ccc(C(=S)N2CCOCC2)cc1)c1cccc(Cl)c1	-3.2%	24.2%	5.7%	12.6µM*	i	i
CCN(C(=O)C1CCCN(c2ncnc3c2nc2n3CCCCC2)C1)c1cccc(C)c1 (configuration not stated)	.	.	0.2%	14.1µM*	i	i
CCC1Nc2ncnc(N3CCc4ccccc4C3)c2N(Cc2ccc(Cl)cc2)C1=O (configuration not stated)	.	17.4%	5.0%	7.1%	?	i
CCOc1ccc(Cl)cc1-c1cc(C(=O)NCc2ccccc2)[nH]n1	.	27.1%	.	?	?	i
COCCNc1nc2cc(-c3ccccc3C)sc2c(=O)n1C	.	0.2%	.	0.0%	?	i
Oc1ccc(Oc2ncc(Cl)cc2Cl)cc1	9.8%	13.3%	-3.4%	8.91µM*	.	i
COC(=O)c1cc(NS(=O)(=O)c2cc(Br)cc3c2N(C(C)=O)CC3)cc(C(=O)OC)c1	.	.	-2.7%	-18.5%[9.22 µM]	i	i
Cc1ccc(-c2cc(C(=O)NN=Cc3cc(Br)ccc3O)[nH]n2)cc1C	.	.	.	.	i	.
CC(=O)Nc1ccc(N=Nc2ccccc2)cc1	19.1%	-11.8%	.	10µM*	.	i
COc1ccc(-c2ccc(C(=O)NCc3ccncc3)c3occc23)c(C)c1	.	16.2%	.	15.2%	i	i
Cc1cc(C)c(S(=O)(=O)N2CCN(C(=O)c3ccc4c(c3)OCO4)CC2)c(C)c1	4.8%	9.5%	12.5%	15.8µM*	i	i
CCCCOc1ccc(CNC(=O)CN2CCSc3ccccc32)cc1	.	?	0.3%	35.5µM*	?	?
COc1cc(C(O)c2nc(-c3ccc(C)c(C)c3)cs2)ccc1F (configuration not stated)	.	?	.	35.5µM*	i	i
CC(C)C[C@H](NC1(C(=O)NCCc2c[nH]c3ccccc23)CCN(C)CC1)C(=O)NCCCc1ccccc1	.	.	.	.	i	.
Cc1csc(NC(=O)C(Cc2ccccc2)n2cccc2)n1 (configuration not stated)	2.8%	-8.3%	7.6%	12.6µM*	i	?
CC1CCN(S(=O)(=O)c2ccc3c(c2)N(CC(=O)NCCN(C)C)C(=O)CS3)CC1	.	.	11.8%	2.6%	i	i
Cc1cc(OC(C)C(=O)N(Cc2ccco2)Cc2ccccc2F)cc(C)c1Cl (configuration not stated)	.	.	0.9%	-6.6%	i	i
CCCCNC(=O)O[C@H]1CC[C@@]23CCCN2C(=O)CCC[C@H]3[C@H]1CCC	.	.	.	.	i	.
CCN(C(=O)c1cc(S(=O)(=O)N2CCc3ccccc32)cn1C)c1cccc(C)c1	.	.	4.9%	22.8%	?	i
SMILES	Mito fusion act	aSyn yeast inh	ERG-DNA inh	TDP43 rescue	FUS yeast rescue	Abeta yeast res
CC1=C(C(=O)OCc2ccccc2)C(/C=C/c2ccccc2)NC(=S)N1 (configuration not stated)	15.8µM*	21.3%	-7.2%	?	?	i
Cc1c(C(=O)n2cnc3ccccc32)cccc1[N+](=O)[O-]	-0.3%	-1.6%	11.1%	?	i	i
O=C1C2C3C=CC(C4CC34)C2C(=O)N1/N=C/c1ccc([N+](=O)[O-])s1 (configuration not stated)	-1.0%	-1.4%	5.7%	5.3%	.	i
COc1cc(/C=N/Nc2nc(Nc3ccccc3)nc(N3CCOCC3)n2)ccc1OC(=O)c1ccco1	2.8%	14.0%	3.0%	20µM*	?	i
CCc1ccc2oc(C(=O)N3CCN(c4ccccc4OC)CC3)cc(=O)c2c1	16.4%	14.4%	0.2%	20µM*	i	i
O=C(Nc1ccccc1C(F)(F)F)N1CC=C(c2c[nH]c3ccccc23)CC1	.	.	-4.3%	10.7%	i	i
CC(=O)Nc1ccc2nc(SCc3ccccc3)sc2c1	.	.	-0.1%	17.8µM*	i	i
COc1ccc(Cc2c(-c3cccc(Br)c3)nc3ccc(Cl)cn23)c(C)c1	.	-21.5%	.	?	i	i
c1ccc(-c2cnc(-c3ccccn3)nn2)cc1	.	24.6%	0.0%	22.4µM*	i	i
CC(=O)Oc1[nH]c(=O)c2cccc3c2c1CCC3	.	-4.2%	.	28.2µM*	i	i
O=C(COC(=O)/C=C/c1ccco1)NCc1ccco1	-2.8%	6.0%	-3.7%	2.5%	i	i
Cc1ccc(Cc2c(-c3ccco3)nc3c4ccccc4ccn23)cc1	.	12.6µM*	.	0.0%	i	i
COc1cc(Cl)c(C)cc1NC(=O)CC1Oc2ccccc2NC1=O (configuration not stated)	.	.	3.0%	8.5%	i	i
CC1(C)SC2c3ccccc3C(=O)N2[C@@H]1C(=O)NC1CC1 (some centres not stated)	18.0%	-4.6%	12.2%	1.26µM*	i	i
Cc1ccc(CSc2cn(CC(=O)N3CCCC3)c3ccccc23)cc1	.	.	-0.1%	22.4µM*	?	i
O=C1/C(=C/c2ccco2)CCc2ccccc21	-2.6%	0.9%	-3.4%	-11.3%	.	i
COC(=O)c1ccc2nc(-c3ccco3)c(Cc3ccc(C)cc3)n2c1	.	?	.	20µM*	i	i
CCCCN(CCCC)CCNC(=O)c1cn(C)c2ccc(S(=O)(=O)N3CCOCC3)cc2c1=O	.	.	0.3%	11.4%	i	i
Cc1ccccc1NC(=O)/C(=C/c1ccccc1)c1ccccc1	1.9%	-9.0%	-1.6%	18.3%	i	i
COc1cc(-c2cc(OC)c3c(C)oc(C)c3c(=O)c2)ccc1OC(=O)c1ccc(C)cc1	.	.	2.4%	?	?	i
O=C(NNC(=S)NC(=O)c1ccccc1)c1cccc([N+](=O)[O-])c1	-4.9%	-2.2%	15.2%	26.9%	i	?
